From ChEMBL document CHEMBL1157539, “Thousands of chemical starting points for antimalarial lead identification” (Nature, 2010)

Experiments:
Assay type in all cases: functional
[1] = test system: Plasmodium falciparum; test: GSK_TCMDC: Inhibition of Plasmodium falciparum 3D7 in whole red blood cells, using parasite LDH activity as an index of growth. Test compounds present at 2uM
[2] = test system: Plasmodium falciparum; test: GSK_TCMDC: Inhibition of Plasmodium falciparum Dd2 in whole red blood cells, using parasite LDH activity as an index of growth. Test compounds present at 2uM
[3] = test system: HepG2; test: GSK_TCMDC: Percent inhibition of human HepG2 cell line. Test compounds present at 10uM.

| SMILES | Inhibition [1] [%] | Inhibition [2] [%] | Inhibition [3] [%] |
| --- | --- | --- | --- |
| Cn1cc(C2CCN(CCCCCNC(=O)/C=C/c3ccc(Cl)c(Cl)c3)CC2)c2cc(O)ccc21 | 94 | 0 | 11 |
| Oc1ccc2nc(NCCCc3ccccc3)nc(NCCCc3ccccc3)c2c1 | 100 | 93 | 5 |
| COc1ccc(NCc2cccc(-c3cccc(CNCCc4ccccc4)c3)c2)cc1.O=C(O)C(F)(F)F | 96 | 14 | 41 |
| CCCC(C)Nc1nc(C)cc(N[C@@H](CC(C)C)C(=O)NCc2ccc(C)cc2)n1.O=C(O)C(F)(F)F (stereo not given in full) | 98 | 51 | 16 |
| O=C(/C=C/c1cccc(Br)c1)NCCCCCN1CCC(c2c[nH]c3ccccc23)CC1 | 100 | 15 | 38 |
| NC(=O)c1cccc(C(=O)Nc2cccc(-c3cccc(-c4nc5cc(F)ccc5[nH]4)c3)c2)c1 | 100 | 73 | 47 |
| CCCCCCN(CCCCCC)CCCCNc1c2ccc(Cl)cc2nc2ccc(OC)cc12.Cl | 100 | 94 | 65 |
| CCN(CC)CCCNc1ncc2c(-c3ccc(NC(=O)Nc4cc(C(F)(F)F)ccc4F)cc3)nn(C)c2n1.O=C(O)C(F)(F)F | 99 | 74 | 81 |
| Cc1ccc(NC(=O)c2cc([N+](=O)[O-])ccc2NCc2cccnc2)cc1Cl | 86 | 58 | 9 |
| O=C(O)C(F)(F)F.c1ccc(CN2CCC(NCc3ccc(-c4cccc(CNC5CCCC5)c4)cc3)CC2)cc1 | 100 | 100 | 55 |
